From PubChem BioAssay
CYP2C9 inhib – blockers of cytochrome P450 2C9 activity – biochemical, luminescence, ADME assay, primary screen. inhibition, % at 5 µM. P11712. hit rate 20% among 96,000. CYP2C9 Supersomes, luciferin-H conversion;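 active = blocking of liver enzyme CYP2C9 beyond about 50% at 5 µM, limit read from the data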
Target sequence (P11712 whole entry, looked up): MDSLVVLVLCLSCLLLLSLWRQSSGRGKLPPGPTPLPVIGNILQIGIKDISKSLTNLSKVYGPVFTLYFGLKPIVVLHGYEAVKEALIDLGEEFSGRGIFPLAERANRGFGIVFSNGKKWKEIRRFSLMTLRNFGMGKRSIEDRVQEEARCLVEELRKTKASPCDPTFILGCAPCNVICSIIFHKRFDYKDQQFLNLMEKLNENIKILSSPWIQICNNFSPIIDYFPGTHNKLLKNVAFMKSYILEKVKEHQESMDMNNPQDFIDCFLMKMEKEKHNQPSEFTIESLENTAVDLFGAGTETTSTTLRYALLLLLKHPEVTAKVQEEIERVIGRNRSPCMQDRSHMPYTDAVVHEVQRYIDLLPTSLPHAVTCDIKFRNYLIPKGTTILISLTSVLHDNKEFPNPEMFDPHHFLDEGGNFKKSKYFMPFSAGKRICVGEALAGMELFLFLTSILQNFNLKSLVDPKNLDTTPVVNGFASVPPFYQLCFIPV
CYP2C9 act – human CYP2C9 activators, primary screen, biochemical, luminescence | Cytochrome P450 2C9 (Homo sapiens), P11712 | recombinant CYP2C9, luciferin-H conversion; active compounds read high; factor 1 = untreated enzyme, 0 = blocked | activation factor at 5 µM | hit rate 1.4% among 96,000;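 active = activation factor of 2 or more for CYP2C9 at a 5 µM dose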
CYP2C19 inh – blockers of cytochrome P450 2C19 activity – biochemical, luminescence, ADME assay, primary screen | P33261 | CYP2C19 Supersomes, luciferin-H EGE luminescence, 30 min | inhibition, % at 5 µM | hit rate 21% among 96,000;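 active = CYP2C19 inhibition above a set limit at 5 µM in the primary screen, cut at about 50% in these data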
Cav3 T inh – Cav3.2 calcium influx blockers – cell-based, Fluo-4 calcium fluorescence, FDSS, MLSMR library, primary screen; Voltage-dependent T-type calcium channel subunit alpha-1H (Homo sapiens), O95180; Cav3.2-expressing cells; active compounds read low; B-score at 10 µM; hit rate 4% among 100,000;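 active = single-dose well whose peak fluorescence ratio is a statistical outlier from its plate by either plate-standardised score or position-corrected B-score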
CYP2C19 activ – human CYP2C19 activators, primary screen, biochemical, luminescence; recombinant CYP2C19, luciferin-H EGE luminescence; active compounds read high; 0 = fully inhibited enzyme, 1 = untreated enzyme; Cytochrome P450 2C19 (Homo sapiens), P33261; AID 1025, 2008; activation factor at 5 µM; 96,000 tested, under 10 active;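 active = activation factor of at least 2 at 5 µM in the primary screen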
Each line names hits and unclear results; the compound was inactive in the other large screens. An excerpt weighted towards active compounds, which were near 27% of everything screened.

CCC1(CC)C(=O)N(C)C(=O)NC1=Nc1ccc(OC)cc1	none
CCOC(=O)N1CCC(N2Cc3cccc(C(=O)Nc4ccc(F)cc4)c3C2=O)CC1	CYP2C9 inhib 90
Cc1ccc2c(c1)nnn2C1CCN(C(=O)c2cccs2)CC1	CYP2C9 inhib 71.9, CYP2C19 inh 67.1
C/C=C1\COC(C(=O)NCCCN2CCCC2=O)(C(F)(F)F)C=C1C=C(C)C (stereo unspecified)	none (no result: CYP2C9 inhib, CYP2C9 act, CYP2C19 inh, CYP2C19 activ)
O=c1c2c(-c3cccs3)csc2ncn1-c1ccc(Br)cc1	none
CCCS(=O)(=O)N1CCCC(C(=O)NCCCN2CCN(c3cccc(Cl)c3)CC2)C1 (stereo unspecified)	none (no result: Cav3 T inh)
O=C(NC1CC1)C1=NOC(CNc2ncc(C(F)(F)F)cc2Cl)C1 (stereo unspecified)	CYP2C9 act 2.4, CYP2C19 inh 85
Cc1ccc(-c2[nH]nc3c2C(c2ccc(OC(=O)N4CCOCC4)cc2)C(C#N)=C(N)O3)cc1 (stereo unspecified)	none
CCOC(=O)C1CCCN(Cc2ccccc2OCC)C1 (stereo unspecified)	none
CCOC(=O)N1CCN(c2nc(-c3ccco3)cc(C(F)(F)F)n2)CC1	CYP2C9 inhib 75
O=C(Nc1sc2c(c1C(=O)O)CCC2)c1ccco1	CYP2C9 inhib 53, CYP2C19 inh 62
CCCCOc1ccc(CSc2ncn[nH]2)cc1	CYP2C9 inhib 73, CYP2C19 inh 93
COc1cccc(NS(=O)(=O)c2ccc(S(=O)(=O)N3CCOCC3)cc2)c1	CYP2C9 inhib 67, CYP2C19 inh 93
COC(=O)c1cc(OC)c(OC)cc1NC(=O)CCCCCN1C(=O)CCC1=O	CYP2C19 inh 62
CC1=C(C(=O)OC2CCCC2)C(c2ccc(C)o2)C2=C(CC(c3cccs3)CC2=O)N1 (stereo unspecified)	CYP2C9 inhib 71.7, Cav3 T inh -5.89
C/C(=N/NC(N)=S)c1ccccc1[N+](=O)[O-]	none
O=C(N/N=C/c1cccc([N+](=O)[O-])c1)c1ccc2nc[nH]c2c1	CYP2C9 inhib 51
CCNC(=O)CSc1nnc(-c2ccc(OC)cc2)n1CC(C)C	none (no result: Cav3 T inh)
COC(=O)c1cccc(NC(=O)c2ccco2)c1	none (no result: CYP2C9 inhib, CYP2C9 act, CYP2C19 inh, CYP2C19 activ)
Cc1ccc(S(=O)(=O)N2CCC(C(=O)NNS(=O)(=O)c3ccc(Cl)cc3)CC2)cc1	none
COc1ccc(C2Nc3ccccc3C(=O)N2Cc2ccco2)cc1COc1ccc(F)cc1 (stereo unspecified)	Cav3 T inh -7 (no result: CYP2C9 inhib, CYP2C9 act, CYP2C19 inh, CYP2C19 activ)
COc1ccc(NC(=O)c2ccc(S(=O)(=O)N3CCOCC3)cc2)c(OC)c1	CYP2C9 act 2.6
CCOC(=O)C1CCCN(C/C(O)=C(\C#N)c2nc(-c3ccc(Cl)cc3)cs2)C1 (stereo unspecified)	CYP2C9 inhib 58
Cn1c(SCc2ccc(C(=O)Nc3nccs3)cc2)nnc1-c1ccccc1	CYP2C9 inhib 68
O=C(CSc1nc2ccccc2[nH]1)NCc1ccco1	none
Cc1cc(C)nc(N(C#N)S(=O)(=O)c2ccccc2)n1	none
COC(=O)C1=C(N)c2c(F)cccc2C1(C#N)c1ccc(F)cc1 (stereo unspecified)	CYP2C19 inh 65.8, Cav3 T inh -5.65
Cc1cc(C)c(S(C)(=O)=O)c(Oc2ccc(C(C)(C)C)cc2)n1	CYP2C9 inhib 86 (no result: Cav3 T inh)
O=[N+]([O-])c1cccc(-c2nc(-c3cccs3)c(-c3cccs3)[nH]2)c1	CYP2C9 inhib 58.0
Cc1ccc(NC(=O)c2ccc(Cl)c(N3C(=O)C=CC3=O)c2)cc1	CYP2C9 inhib 61.9
S=C(Nc1ccc(N2CCOCC2)cc1)Nc1ccc2nc(-c3ccco3)c(-c3ccco3)nc2c1	none (no result: Cav3 T inh)
CCc1ccc(CN/C=C/C(=O)c2ccc(Br)cc2)cc1	none
C=CCSC1=N/C(=C\c2ccc(C)o2)C(=O)S1	CYP2C19 inh 82
CCn1c(SCc2ccc(C(=O)Nc3nccs3)cc2)nnc1-c1ccc(N)cc1	CYP2C9 inhib 68
CCOC(=O)N1CCN(C(=O)c2oc3ccc(S(=O)(=O)N4CCCCCC4)cc3c2C)CC1	CYP2C9 inhib 73, CYP2C19 inh 80
COc1cccc(NC(=O)N(Cc2cc3cc(C)cc(C)c3[nH]c2=O)CC2COCCO2)c1 (stereo unspecified)	CYP2C9 inhib 57
Cn1c(Cc2ccccc2)nnc1SCC(=O)c1cccs1	CYP2C19 inh 95.2
COc1ccc(NC(=O)CN2CCN(S(=O)(=O)c3ccc(Cl)cc3)CC2)cc1Cl	none
CC(C)Nc1nc(NC(C)C)nc(N(C)C#N)n1	none
CCOC(=O)c1cnc(Nc2nc3ccccc3o2)nc1C	CYP2C9 inhib 58, CYP2C19 inh 88
Cc1ccc(-c2c3c(nc4sc(C(N)=O)c(N)c24)CCC3)cc1	none
O=C(Nc1c(Cl)cccc1Cl)c1cc(=O)n(Cc2ccccc2)c(=O)[nH]1	none
Clc1ccccc1-c1nnc2sc(C3COc4ccccc4O3)nn12 (stereo unspecified)	CYP2C9 inhib 87.2, CYP2C19 inh 86.1
Cn1cc(C(F)(F)F)nc1-c1ccc(OCC(O)CNCCOc2ccc(O)c(C(N)=O)c2)cc1 (stereo unspecified)	none (no result: CYP2C9 inhib, CYP2C9 act, CYP2C19 inh, CYP2C19 activ)
O=C(COc1ccccc1-c1ccccc1)N/N=C/c1cccc2ccccc12	none
c1ccc(-n2ncc3c(N4CCN(c5ccccn5)CC4)nc(N4CCOCC4)nc32)cc1	none (no result: Cav3 T inh)
CCOC(=O)C1=C(CSc2nc(C)cc(C)c2C#N)OC(N)=C(C#N)C1c1cccs1 (stereo unspecified)	CYP2C19 inh 86
O=C(COc1ccccc1)Nc1ccc(Cl)c(-c2nc3ncccc3o2)c1	none (no result: CYP2C9 inhib, CYP2C9 act, CYP2C19 inh, CYP2C19 activ)
COc1ccc(C2Nc3ccccc3C(=O)N2Cc2ccco2)cc1CN1C(=O)c2ccccc2C1=O (stereo unspecified)	CYP2C9 inhib 85, CYP2C19 inh 74
Cn1nnnc1SCC(=O)Nc1cc(C(=O)O)cc(C(=O)O)c1	none
Cc1cc2n(n1)C(c1ccsc1)Nc1ccccc1-2 (stereo unspecified)	CYP2C9 inhib 56, CYP2C19 inh 61
OCC(CO)(CO)N=Cc1cc(Br)ccc1O	Cav3 T inh -7.11
Cc1ccc(OCC(=O)Nc2ccc(-c3nc4ncccc4o3)cc2)c(C)c1	CYP2C19 inh 63
O=C(c1ccc(C(F)(F)F)cc1)c1c[nH]c(C(=O)NCCCn2ccnc2)c1	CYP2C9 inhib 88, CYP2C19 inh 95
CCC(C)N1CC(O)=C(c2nc3ccccc3[nH]2)C1=N (stereo unspecified)	CYP2C19 inh 84
CN(C(=O)OCc1ccccc1)C(CC(N)=O)C(=O)O (stereo unspecified)	none
COc1cc2c(cc1OC)C(c1cccs1)CC(=O)N2 (stereo unspecified)	none
CC1=C(C(=O)NCc2ccccc2)C(c2ccccc2OCC(N)=O)NC(=O)N1 (stereo unspecified)	none
COc1cccc(-n2c(SCC(=O)Nc3cc(C)on3)nc3c([nH]c4ccccc43)c2=O)c1	CYP2C9 inhib 54
CCn1c(SCC(=O)N2CCc3ccccc32)nnc1-c1ccncc1	CYP2C19 inh 63
Cc1onc(-c2ccccc2Cl)c1C(=O)Nc1nnc(C(C)C)s1	CYP2C9 inhib 59
Cc1c(C(=O)N2CCCc3ccccc32)oc2ccc(S(=O)(=O)N3CCOCC3)cc12	CYP2C9 inhib 85, CYP2C19 inh 96
O=C(CC1CCCCC1)NC1CCCC1	none
COc1ccccc1CNC(=O)CNCC1CCCO1 (stereo unspecified)	none
